Out of some 5,500 compounds screened, about 2,000 (36%) were called active. Not shown: some 18% with an inconclusive outcome. No stated cut-off is given here; in the data, active means normalized growth mostly below about 0.91 (no sharp cut-off); inconclusive means no clear call, values can overlap the other calls; inactive means mostly above about 0.92. This is one part of the list.
Assay: chemical genetic growth profiling, strain panel (AID 1159580);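 further: tested at 20 µM; growth read once vehicle control cultures reached saturation at 30 °C; 1 = growth at the plate median or of vehicle wells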
Details: S. cerevisiae deletion strains, growth OD

Measured: normalized growth

COc1cc(-c2coc3cc(O)c(OC)c(O)c3c2=O)cc(O)c1OC
inactive: locus YHR030C, strain SLT2, stronger effect = lower value 1.02 | locus YHR079C, strain IRE1, stronger effect = lower value 1.03 | locus YJL095W, strain BCK1, stronger effect = lower value 1.02 | locus YJR066W, strain TOR1, stronger effect = lower value 0.969 | locus YLR113W, strain HOG1, stronger effect = lower value 1.02 | locus YNL183C, strain NPR1, stronger effect = lower value 1 | locus YOR231W, strain MKK1, stronger effect = lower value 1.03 | locus YPL256C, strain CLN2, stronger effect = lower value 1.07
